{"source": "PubChem BioAssay (NCATS)", "note": "Inconclusive results are not listed. A call without a number means that no potency is given here. Activity calls are given as the source filed them. The call rests on the fitted dose curve; in most records, active means well fitted cell-killing curve with a large enough effect; inconclusive means small, poorly fitted or top-dose-only effect; inactive means flat fitted curve, though single readings scatter. Potency means the concentration at half of the fitted maximal effect.", "data": [{"experiment": "Cell Viability - LYMP2-015 (AID 971); further: nearly all actives have a fitted effect of over 55% in size", "details": "LYMP2-015 lymphoblastoid cell viability; series mostly up to 92.2 µM", "source_text": "NIH Chemical Genomics Center [NCGC]\nNIH Molecular Libraries Screening Centers Network [MLSCN]\nNational Institutes of Environmental Health Sciences [NIEHS]\nNational Toxicology Program [NTP]\nWe have developed a 1536-well cell-based assay for quantitative high throughput screening (qHTS) against a number of cell lines to determine in vitro cytotoxicity of small molecules. This particular assay uses a human lymphoblastoid cell line (LYMP2-015) purchased from Coriell Institute for Medical Research.\nNCGC Assay Protocol Summary:\nThe CellTiter-Glo luminescent cell viability assay (Promega) is a homogeneous method to measure the number of viable cells in culture. The end point readout of this assay is based on quantitation of intracellular ATP, an indicator of metabolic activity, using the luciferase reaction. Luciferase catalyzes the oxidation of beetle Luciferin to oxyluciferin and light in the presence of ATP. The luminescent signal is proportional to amount of ATP present.\nUsing the CellTiter-Glo luminescent cell viability assay, the amount of cellular ATP was measured in the lymphoblastoid cell line with complete culture medium following compound treatment for 24 hours. The assay was performed in opaque white Kalypsys 1536-well plates. In the screen, tetraoctylammonium bromide was used as positive control. Library compounds were measured for their ability to cause acute toxicity in the cell line, as reflected by a decrease in intracellular ATP levels, in a concentration-dependent manner. […] AC50 values were determined from concentration-response data modeled with the standard Hill equation.\nqHTS protocol for CellTiter Glo lymphoblastoid cellular assay\n[Step] [Parameter] [Value] [Description]\n1. Reagent; 5 uL; 2500 lymphoblastoid cells/well\n2. Time; 5 hr; 37 C incubation\n4. Controls; 23 nL; Tetraoctylammonium bromide 6.4pM to 92 uM\n5. Time; 24 hr; 37 C incubation\n6. Reagent; 5 uL; CellTiter Glo reagent\n7. Time; 30 min; Room Temperature\n8. Detection; Luminescence; Viewlux plate reader\nKeywords: cell viability, cytotoxicity, lymphoblastoid cell line, luminescence, NTPHTS, NTPHTS_NCGC, NIEHS, DSSTox, MLSMR, MLSCN, NIH Roadmap, qHTS, NCGC", "values": [{"smiles": "CCCCCCCC(=O)O", "Potency": "inactive"}, {"smiles": "CCOC(C)=O", "Potency": "inactive"}, {"smiles": "CC(O)CO", "note": "(centres undefined)", "Potency": "inactive"}, {"smiles": "IC(I)I", "Potency": "inactive"}, {"smiles": "Nc1ccn([C@H]2CS[C@@H](CO)O2)c(=O)n1", "Potency": "inactive"}, {"smiles": "O=C(O)CCC(=O)C(=O)O", "Potency": "inactive"}, {"smiles": "CCCCC/C=C\\C/C=C\\CCCCCCCC(=O)O", "Potency": "inactive"}, {"smiles": "O=CCCCC=O", "Potency": "15.8 µM (active)"}, {"smiles": "O=S(=O)(O)O", "Potency": "inactive"}, {"smiles": "CCOc1ccc2c(c1)C(C)=CC(C)(C)N2", "Potency": "inactive"}, {"smiles": "CC1=C2[C@@H]([C@H](C)CC[C@H]2/C=C(\\C)C(=O)O)[C@H](O)C1", "Potency": "inactive"}, {"smiles": "CCCCCCCC/C=C\\CCCCCCCC(=O)O", "Potency": "inactive"}, {"smiles": "Cc1ccccc1", "Potency": "inactive"}, {"smiles": "CC(C)=O", "Potency": "inactive"}]}]}
